The results in this text go back to PubChem BioAssay AID651598 (Sanford-Burnham Center for Chemical Genomics, 2012).

“And” between values parts separate entries of the source, which are not always exact repeats. Identical values can stand only once.

Chain of Apelin receptor (Homo sapiens) (P35414 whole entry, looked up): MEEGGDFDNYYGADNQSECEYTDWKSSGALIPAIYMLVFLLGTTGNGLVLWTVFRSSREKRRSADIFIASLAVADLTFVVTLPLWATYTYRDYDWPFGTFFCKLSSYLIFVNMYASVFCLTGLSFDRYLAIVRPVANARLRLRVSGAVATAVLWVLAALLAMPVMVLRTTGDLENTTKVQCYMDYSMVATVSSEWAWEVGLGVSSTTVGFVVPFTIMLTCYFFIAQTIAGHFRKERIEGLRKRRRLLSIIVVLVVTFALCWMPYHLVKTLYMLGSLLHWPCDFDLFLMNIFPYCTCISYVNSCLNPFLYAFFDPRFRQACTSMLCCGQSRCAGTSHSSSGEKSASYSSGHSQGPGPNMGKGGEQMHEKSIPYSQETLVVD

The assay concerns the target Apelin receptor (Homo sapiens) (UniProt P35414). Put plainly: apelin receptor (APJ) antagonists, SAR follow-up, counter-screen for CXCR6 antagonist project, cell-based, beta-arrestin, DiscoveRx, panel, CHO-K1 (AID 651598). Conditions: CHO-K1 PathHunter beta-arrestin luminescence, antagonist mode; run 4, at 80 µM (top of the series).
Take `COc1cc(C(=O)NC2CC3CCC(C2)N3CC(=O)Nc2ccccc2)cc(OC)c1OC` (stereo not drawn): the inhibition is -13.5% and 16.7%.

On to `COc1cc(C(=O)NC2CC3CCCC(C2)N3CC(=O)Nc2ccccc2)cc(OC)c1OC` (stereo not drawn), for which the inhibition was 17% and 11.6% and 7.8%.

With `COc1cc(C(=O)NC2CCN(CC(=O)Nc3ccccc3)CC2)cc(OC)c1OC`, the inhibition was -1.54%.
